Source: PubChem BioAssay
Sampled rows, rich in hits. Any-hit rate of the full collection: about 19%.
TDP1 cell CPT: growth inhibition of DT40 Tdp1-/-;hTDP1 cells with camptothecin (screen for TDP1 inhibitors) | chicken DT40 Tdp1-/-;hTDP1 cells + 20 nM CPT, ATP luminescence, 48 h | Potency, µM (titrated, usually from 46.2 µM), actives largely listed as inhibitors | actives 12% (n = 420,000); note: nearly all actives have a fitted effect of over 55% in size
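Cell growth measured by CellTiter-Glo luminescence after a minimum 48 h, 37 C compound exposure with 20 nM CPT in Tdp1-knockout DT40 cells stably expressing hTDP1, seeded 400/well; qHTS titration format.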
HT1080NT lethal: kills 2HG-producing HT-1080-NT fibrosarcoma cells | actives 1.6% (n = 360,000) | Potency, µM (top dose mostly 46.1 µM), hits mostly cytotoxic | AID 686970 | HT-1080-NT fibrosarcoma viability, CellTiter-Glo ATP luminescence, 48 h;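 note: NT is the 2HG producing partner of a matched IDH1 knockdown line; nearly all actives have a fitted effect of over 55% in size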
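Toxicity toward the 2HG-producing NT line was scored as %Activity, normalised to DMSO and no-cell wells, from CellTiter-Glo luminescence after 48 hours' treatment.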
HT1080 IDH1KD tx: kills HT-1080 cells with IDH1 knockdown | Potency, µM (series often up to 46.1 µM), hits mostly cytotoxic | HT-1080 IDH1 knockdown viability, ATP luminescence, 48 h | actives 2% (n = 360,000)
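IDH1KD HT-1080 cells, 750/well, RPMI + 5% FBS; compound pinned after 2 h settling; 48 h, 37 °C; CellTiter-Glo luminescence; % activity normalised to DMSO and no-cell wells; curves fitted, classed by r2 and efficacy.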
DT40 TDP1 no CPT: qHTS for Inhibitors of human tyrosyl-DNA phosphodiesterase 1 (TDP1): qHTS in cells in absence of CPT. DT40 Tdp1-/- hTDP1 cells, no CPT, ATP luminescence, 48 h. Potency, µM (highest dose often 46.2 µM), hits mostly inhibitors. actives 15% (n = 420,000); note: nearly all actives have a fitted effect of over 55% in size
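Compound effects on proliferation are scored in DT40 Tdp1-/-;hTDP1 cells in the absence of CPT. ATP levels (CellTiter-Glo luminescence) are recorded after a ≥48 hr, 37 °C incubation.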
ELG1 repair inh: ELG1-dependent DNA repair inhibition; Potency, µM (top dose mostly 46.1 µM), actives largely listed as inhibitors; HEK293T ELG1-luciferase reporter, luminescence, 16 h; DNA damage induced by 5-fluorouridine; AID 504467; actives 2.3% (n = 330,000); note: nearly all actives have a fitted effect of over 55% in size
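DMSO vehicle served as the neutral condition. Each well held 2,000 cells given 5-fluorouridine plus compound; after 16 hr at 37 °C/5% CO2, ONE-Glo was added and luciferase measured 30 min later.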
IL-1B inflam inh: inhibitors of inflammasome signaling (IL-1 beta secretion); activity change, % at 57.5 µM; THP-1 LPS/ATP IL-1B secretion, AlphaLISA, 16 h; active compounds read low; actives 4.7% (n = 360,000); AID 743279; in the data active = activity change below about -50%; inconclusive = mostly about -30% to -49%
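THP-1 cells pretreated 1 hr with compounds (up to 57.5 uM final), then stimulated with LPS (250 ng/mL final) plus ATP (1.25 mM final); secreted IL-1B measured by AlphaLISA after 16 hr, decreased signal indicating inhibition.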
A number is an active result; i = inactive; ? = inconclusive; nt = no result shown; [ ] = remark or other dose. Unless noted, calls come from the whole dose curve; as a rule, active = well fitted curve in the direction sought with a large enough effect; inconclusive = small, poorly fitted or top-dose-only effect, or another doubt; inactive = no such curve, though single readings can be large; an effect the other way counts as inactive or inconclusive.

SMILES	TDP1 cell CPT	HT1080NT lethal	HT1080 IDH1KD tx	DT40 TDP1 no CPT	ELG1 repair inh	IL-1B inflam inh
COc1ccc(S(=O)(=O)NCC2CCCN(Cc3cn(C)nc3C)C2)cc1 (configuration not stated)	i	i	i	i	i	i
COc1ccc(/C=C/C(=O)c2nc3ccccc3n2CC(=O)c2ccc(OC)cc2)cc1	i	i	i	i	i	i
CN(CC(=O)Nc1ccccc1Cl)C1CCS(=O)(=O)C1 (configuration not stated)	i	i	i	i	i	i
COc1cc(C(=O)NC(=S)NNC(=O)[C@H]2C[C@@H]2c2ccccc2)cc(OC)c1OC	i	i	i	i	?	i
CCOC(=O)C1=C(C)N(C)C(=S)NC1c1cc(OC)ccc1OC (configuration not stated)	?	i	i	21µM	i	i
CC(C)OC(=O)NCCOC(=O)Nc1ccc(Cl)cc1	21µM	i	i	15µM	i	i
COc1cccc2c1OCC(C(=O)OCc1cccnc1)=C2	i	i	i	i	i	-52.6
COc1ccccc1CCNC(=O)Cn1ccc2cc(S(=O)(=O)N3CCC(C)CC3)ccc21	?	i	i	?	?	?
CN(C)C1=NCCN1CC1CCCCC1	i	i	i	i	i	i
O=C(CNC(=S)N(Cc1ccccc1)Cc1ccccc1F)NCCc1ccc(Cl)cc1	23.1µM	16.4µM	16.4µM	?	?	nt
COc1ccccc1-n1c(-c2ccc(Cl)cc2)c[nH]c1=S	23.1µM	i	i	20.6µM	i	i
O=C(Nc1ccccc1)c1cccc(S(=O)(=O)N2CCCCC2)c1	i	i	i	i	i	i
Cc1cc(C(=O)NCC(=O)OC(C)C(=O)N2CCOCC2)ccc1[N+](=O)[O-] (configuration not stated)	i	i	i	i	i	i
COc1ccc(C(=O)NC2CCCc3c2cnn3-c2ccccc2F)cc1OC (configuration not stated)	5.2µM	i	i	1.6µM	?	i
Cc1ccc(-n2nc(C(=O)N3CCN(c4cc(C)ccc4C)CC3)c3c4ccccc4n(C)c3c2=O)cc1	i	nt	nt	i	nt	nt
COc1ccc(NC(=O)CSC2=Nc3ccccc3C3=NC(CCC(=O)NC4CCCCC4)C(=O)N23)cc1 (configuration not stated)	?	nt	nt	i	nt	nt
Cc1[nH]n(-c2ccc(Br)cc2)c(=O)c1/C=N/NC(=O)c1ccccc1	4.6µM	?	?	2.9µM	?	i
CCc1ccc(/C=N/n2c(COc3ccccc3)n[nH]c2=S)cc1	?	i	i	i	i	i
O=C(Nc1ccncc1)Nc1cccc(C(F)(F)F)c1	?	i	i	15µM	?	i
CCCCN(CC)CCCNC(=O)c1cc2c(=O)n(CC)c3ccccc3c2s1	?	18µM	29µM	?	?	-77
COc1ccc(NC(=O)CSc2ncc(-c3ccc(F)cc3)n2Cc2ccco2)cc1	13µM	?	?	16µM	?	-62
CC(=O)c1ccc(NC(=O)Nc2cccc3ccccc23)cc1	i	i	i	i	?	i
CC(C)(C)OC(=O)NCCCCCNC(=O)c1ncn2c1c(=O)[nH]c1ccccc12	?	i	i	21µM	nt	i
COc1cc(CC(=O)Nc2ccc3c(c2)CCC3)cc(OC)c1OC	9.2µM	i	i	12µM	i	i
Cc1c(O)cnc2nn(-c3ccccc3)c(=N)n12	i	i	i	i	nt	i
CCOC(=O)C1CCCCN1S(=O)(=O)c1ccc2c(c1)CC(C)N2C(=O)C1CCC1 (configuration not stated)	23.1µM	?	i	9.2µM	i	i
Cc1ccc(NC(=O)c2ccc(Cl)c(S(=O)(=O)N3CCCCC3)c2)nc1	i	i	i	i	i	?
CN1C2=NCCN2C(=O)c2cc(Cl)ccc21	i	i	i	i	i	i
CCCCNC(=O)c1cn(CC)c2cc(N3CCN(C)CC3)c(F)cc2c1=O	i	i	i	i	i	i
COc1cc(/C=C/c2cc[n+](C)c3ccccc23)cc(OC)c1OC	i	nt	nt	i	nt	nt
